Measurements from PubChem BioAssay (NCI).
This is part of a sample that, as a whole, favours compounds with a hit. Of some 79,000 tested, about 15% had one in any assay. Rule as the data show it: active = growth inhibition above about 70%; inactive = the rest.

Legend:
[1] = NCI Yeast Anticancer Drug Screen. Data for the sgs1 mgt1 strain (AID 161);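 also: 0% = growth of cultures given vehicle only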; conditions: S. cerevisiae sgs1 mgt1 strain, active compounds read high
Summary of the method: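 Mutant yeast exposed to compound; growth scored against vehicle-only wells.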

[2] = NCI Yeast Anticancer Drug Screen. Data for the CLN2oe strain (AID 163);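 also: 0% = growth of vehicle-only control cultures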; conditions: S. cerevisiae CLN2oe strain, active compounds read high
Summary of the method: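 Inhibition relative to vehicle-treated yeast is reported. Cells: strain with genetic alteration in cell-cycle control, grown with compound.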

[3] = NCI Yeast Anticancer Drug Screen. Data for the cln2 rad14 strain (AID 165);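 also: 0% = growth equal to vehicle treated cultures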; conditions: S. cerevisiae cln2 rad14 strain, active compounds read high
Summary of the method: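 Each compound was tested on cln2 rad14 yeast. Inhibition of growth was calculated against vehicle-exposed controls.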

[4] = NCI Yeast Anticancer Drug Screen. Data for the bub3 strain (AID 167); conditions: S. cerevisiae bub3 mutant strain, active compounds read high
Summary of the method: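 Whole-cell yeast assay. The mutant strain was incubated with compounds, and growth inhibition was determined by comparison with vehicle-treated cells.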

[5] = NCI Yeast Anticancer Drug Screen. Data for the wt2 strain (AID 169);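 also: 0% = growth of vehicle-treated yeast cultures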; conditions: S. cerevisiae wt2 strain growth inhibition, active compounds read high
Summary of the method: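 Inhibition of yeast growth was determined after compound treatment, normalised to controls receiving only vehicle.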

[6] = NCI Yeast Anticancer Drug Screen. Data for the mlh1 strain (AID 171);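 also: 0% = growth of vehicle-treated control cultures of the same strain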; conditions: S. cerevisiae mlh1 strain growth inhibition, active compounds read high
Summary of the method: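 Vehicle-normalised growth inhibition of a repair- or checkpoint-altered yeast strain following compound treatment.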

[7] = NCI Yeast Anticancer Drug Screen. Data for the sgs1 strain (AID 173);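 also: 0% = growth of vehicle-only control cultures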; conditions: S. cerevisiae sgs1 mutant, active compounds read high
Summary of the method: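 Screen format: yeast with repair or checkpoint alterations, compound exposure, growth read relative to vehicle.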

[8] = NCI Yeast Anticancer Drug Screen. Data for the mlh1 rad18 strain (AID 175); conditions: S. cerevisiae mlh1 rad18 strain growth inhibition, active compounds read high
Summary of the method: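 Vehicle-treated cultures served as the reference for growth inhibition in a yeast strain carrying DNA damage repair alterations exposed to each compound.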

[9] = NCI Yeast Anticancer Drug Screen. Data for the rad18 strain (AID 177); conditions: S. cerevisiae rad18 mutant growth inhibition, active compounds read high
Summary of the method: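 Test articles were incubated with altered yeast defective in DNA damage repair. Results are given as inhibition of growth versus vehicle.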

[10] = at 5.0 µM (retest, dose inferred, filed as 0.5)
[11] = at 50.0 µM (retest, dose inferred, filed as 5.0)

Measured: growth inhibition

Cc1cc2c3ccccc3c3ccccc3c2nn1
inactive: [1]; [10] -61% | [1]; [11] -15% | [1]; at 50.0 µM 36.5% | [2]; at 1.2 µM -3% | [2]; at 3.7 µM -3% | [2]; at 11.0 µM 1% | [2]; at 33.0 µM 1% | [2]; at 100.0 µM 0% | [3]; [10] -59% | [3]; [11] -24% | [3]; at 50.0 µM 27.5% | [4]; at 1.2 µM -9% | [4]; at 3.7 µM -1% | [4]; [10] -64% | [4]; at 11.0 µM 7% | [4]; at 33.0 µM 9% | [4]; [11] -31% | [4]; at 50.0 µM 29.1% | [4]; at 100.0 µM 11% | [5]; at 1.2 µM -4% | [5]; at 3.7 µM -3% | [5]; at 11.0 µM -3% | [5]; at 33.0 µM -3% | [5]; at 100.0 µM -6% | [6]; at 1.2 µM 5% | [6]; at 3.7 µM -6% | [6]; at 11.0 µM 0% | [6]; at 33.0 µM 1% | [6]; at 100.0 µM -3% | [7]; at 1.2 µM -3% | [7]; at 3.7 µM -6% | [7]; at 11.0 µM 0% | [7]; at 33.0 µM 12% | [7]; at 100.0 µM 11% | [8]; [10] -88% | [8]; [11] -13% | [8]; at 50.0 µM 60.4% | [9]; at 1.2 µM -2% | [9]; at 3.7 µM 2% | [9]; at 11.0 µM 10% | [9]; at 33.0 µM 12% | [9]; at 100.0 µM 10%
